# Experimental data reported in the supplement of paper PMC10105736.
# Unmarked numbers belong to inactive results.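 Rule for the calls: active = MAPPIT score above the 99th percentile of random reference set scores in the same batch; inactive = at or below it.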
# B1: MCU (protein)
# chain: MSRNRAAMVSAFRLFLRPATTTTHRSLALRLAPGTTFALHLRPCHELQQHRSFASTAEDGETDKHKKPTTGEDIYVEYVNGMPHMTVRLPSRNELCQFALKPISHNVGDLLAMLRAEDRGIDRAAVINKHGVRIASSCTIESLLDDSFSIQINNRTLDVNPPKRDKVTLESMDKVGDVRKVIAQLYEAFNVGEYQLEKSNQLAKELETLRYELEPLEEKKLELSKKAARRTNFMTWMGLGLMSVQFGILARLTWWEYSWDIMEPVTYFVTYGTTMAMYAYYCVTKREYMMEDVKNREFSLSLYRNAKKVQFDVEHYNELKRKSAELEYNLRRINDPLNMQLPSHLVRTQENTPPTLTEEKAERKYT
# B2: Cog6 (protein)
# chain: MSSTQEKPEELDRIQKRVNKILEARLESDKDTLDALSGLSTFFTENTLQNRRNLRSQIEHRSVGINENFLKAFRQVKLSLDAVCEDLDTMATSVETMKSDLETSKALTKDLIKQTNTMQRERDRLEVHKQIAQAFLARFQLSGAEHQLLYGAAKDAPIVADFFRVLDRVQSIHADCRLLMQCGYQTAAIDIMEEMTLHQEGALERLYRWTQNHCRSLENNEIGPLIVEAMSRLQDRPVLFKYVIDEYAIARRAVLVRQFIEALTEGGPGGNPKPIELHAHDPKRYIGDMFAWLHQSIPTEKENLSLLFKKCDKQDISDQLQNALGYIADGVCHPLKVRVETILQAEKDTIVLFTISNLLRFYQQIMRQVVQGGSLEECLVELQKSSEQIYLGALAAQVRSVLQRPSGGSGLALEPPQRDLVPPPSVARLLNMLKEILSVATMVDGRQADITKIVSCVIDPLLQSVQESAAHLPTVDMGVYLLNCLHHMQSSLAVYEYMDERVERLQAQSDAQLDTLTSEQASSLVANLNLGPIYAILQSNQSKIETNLLKIFMSKMDAFLELPDVLLLPQVQLIMSSSHRAAVQKRSFNVIVAIYKQIYERVHDPANGFEQPEQLLHRTPEQVAHILTST
# B3: Iru (protein)
# chain: MAEAMVVEDRPAEAKRFFCHMCNVEINIPNSDFTCPLCANGFVEELPANAPEMDSSTAGASGSARSGSSGSGSSGSHDTLSRGSSSSGSQVNVESLRNDIVSLLNMRNVPNLEITIEPNRRHSNVLHLGGFGGPSGSDSARGLTAGGRVRPANLDRLDNVLFDFLQSLPLAGATAEIVTGPGGGGVGGGGNSHMFFMGNPGDYAWGREGLDTIVTQMLNQMETSGPPPLSAQRINEIPNVQINAEEVNRKIQCSICWDDFKIDETVRKLPCSHLYHENCIVPWLNLHSTCPICRKSLADDGNDADDEFVMLDAFGPEMAADGSNSERRSASTATGTDNPSPANNPSQAAAEGGRTRPDANPAQAARNNIFTFDDDNMFLD
# B4: MED4 (protein)
# chain: MSFHLSTKERLLLLIDDIEMIAKELIEQAHQKISSTELVDLLDLLVAKDEEFRKMLELAEEQAKVEEAMDQLRAKVEVHDREIQKLQKSLKDAELILSTAIFQARQKLASINQANKRPVSSEELIKYAHRISSANAVSAPLTWCIGDLRRPYPTDIEMRNGLLGKSEQNINGGTVTHQNSGMPSEQQRTLSGSAGSGSGSGAGGEVPNAFQNQFNWNLGELHMTMGASGNTVALETRAQDDVEVMSTDSSSSSSSDSQ
# B5: tos (protein)
# chain: MGITGLIPFVGKASSQLHLKDIRGSTVAVDTYCWLHKGVFGCAEKLARGEDTDVYIQYCLKYVNMLLSYDIKPILVFDGQHLPAKALTEKRRRDSRKQSKERAAELLRLGRIEEARSHMRRCVDVTHDMALRLIRECRSRNVDCIVAPYEADAQMAWLNRADVAQYIITEDSDLTLFGAKNIIFKLDLNGSGLLVEAEKLHLAMGCTEEKYHFDKFRRMCILSGCDYLDSLPGIGLAKACKFILKTEQEDMRIALKKIPSYLNMRNLEVDDDYIENFMKAEATFRHMFIYNPLERRMQRLCALEDYETDERYCSNAGTLLEDSEQALHLALGNLNPFSMKRLDSWTPEKAWPTPKNVKRSKHKSIWQTNFQSENTHTPKKENPCALFFKKVDFVGKTLNEEIEANQRLEQAKQTEAELFNMYSFKAKRRRSPSREDSVDQERTPPPSPVHKSRHNPFAKERTGEEANQRSPVVCENASLLRLLSPKKASPLDGEAGVKKVDSLKRSIFAKEQVQIRSRFFATQDEQTRLQREHLRDTENDDMDEQKLSSHSGHKKLRLVCKDIPGKNPIRQRCSSQISDGETDTDTTASSLLESQDKGVPSPLESQEDLNNSQPQIPTEGNTNSTTIRIKSLDLLLENSPEPTQESDRNNNDAIILLSDDSCSSDQRASSTSSSSQQRQNFLPTSKRRVGLSKPSTAKKGTPKSRTNGKLGAVSQNQTKLSMFGFQTKPVLK
# B6: Rpt2 (protein)
# chain: MGQNQSAQGGAGEKKDDKDKKKKYEPPIPTRVGKKKRRAKGPDAAMKLPQVTPHTRCRLKLLKLERIKDYLMMEDEFIRNQERLKPQDEKNEEERSKVDDLRGTPMSVGNLEEIIDDNHAIVSTSVGSEHYVSILSFVDKDQLEPGCSVLLNHKVHAVVGVLSDDTDPMVTVMKLEKAPQETYADIGGLDTQIQEIKESVELPLTHPEYYEEMGIKPPKGVILYGPPGTGKTLLAKAVANQTSATFLRVVGSELIQKYLGDGPKLVRELFRVAEEHAPSIVFIDEIDAVGTKRYDSNSGGEREIQRTMLELLNQLDGFDSRGDVKVIMATNRIETLDPALIRPGRIDRKIEFPLPDEKTKRRIFTIHTSRMTLAEDVNLSELIMAKDDLSGADIKAICTEAGLMALRERRMKVTNEDFKKSKESVLYRKKEGTPEGLYL
# Key:
# Experiment in all cases: MAPPIT interaction score (arbitrary units); higher = stronger binary interaction signal, active = hit call of the paper
# [1] = target: CG34345; conditions: pair source set: RRS
# [2] = target: CG3457; conditions: MAPPIT configuration: N-N; pair source set: Finley_Y2H
# [3] = target: CG3473; conditions: MAPPIT configuration: N-N; pair source set: screen_2
# [4] = target: Ubc2; conditions: MAPPIT configuration: N-N; pair source set: screen_2
# [5] = target: CG3517; conditions: MAPPIT configuration: N-N; pair source set: Finley_Y2H
# [6] = target: CG3557; conditions: MAPPIT configuration: N-N; pair source set: Curagen_low_conf
# [7] = target: Mst84Db; conditions: MAPPIT configuration: N-N; pair source set: Curagen_low_conf
# [8] = target: CG3565; conditions: MAPPIT configuration: N-N; pair source set: DPIM
# [9] = target: CG9588; conditions: MAPPIT configuration: N-N; pair source set: Lit-BS-16
# [10] = target: Prosalpha2; conditions: MAPPIT configuration: N-N; pair source set: Lit-BM-16
# [11] = target: Rpn1; conditions: MAPPIT configuration: N-N; pair source set: Lit-BM-16
# [12] = target: Rpt1; conditions: MAPPIT configuration: N-C; pair source set: Lit-BM-16
# [13] = target: Rpt6; conditions: MAPPIT configuration: N-C; pair source set: Lit-BM-16
# 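Note: HEK293T cells with Epo stimulation, STAT-responsive firefly luciferase reporter, fold induction versus unstimulated cells divided by the larger fold induction of two negative controls lacking either bait or prey.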
binder,measurement,setting,value
B1,MAPPIT interaction score,[1]; MAPPIT configuration: N-C,0.433
same,MAPPIT interaction score,[1]; MAPPIT configuration: N-N,0.157
B2,MAPPIT interaction score,[2],0.308
B3,MAPPIT interaction score,[3],0.831
same,MAPPIT interaction score,[4],0.234
B4,MAPPIT interaction score,[5],1.9
B5,MAPPIT interaction score,[6],0.0573
same,MAPPIT interaction score,[7],-0.0214
B6,MAPPIT interaction score,[8],2.71 (active)
same,MAPPIT interaction score,[9],0.822
same,MAPPIT interaction score,[10],2.86 (active)
same,MAPPIT interaction score,[11],6.22 (active)
same,MAPPIT interaction score,[12],1.56
same,MAPPIT interaction score,[13],0.824
